# ± gives the standard deviation.
# Tested on: EfPiwi piRISC loaded with L1MC piRNA (26 nt)
# Test: pre-steady-state target cleavage rate (min^-1); auxiliary factor: 500 nM Ephydatia muelleri Gtsf1; guide: L1MC piRNA 5'p-UAACUAAAUACUAUGCAAGCUGUAGG; MIWI and MILI are mouse PIWI proteins and EfPiwi is from a freshwater sponge; tags in brackets are library labels; higher = faster piRNA-guided slicing of the target
# Method in brief: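 Using HEPES–potassium acetate buffer at 33 °C, 1 nM active affinity-purified piRISC with a single synthetic guide was mixed with 0.1 nM transcribed, DNA-blocked target RNA library for 0–8 or 0–960 min, with or without 500 nM GTSF1 partner protein. Uncleaved targets were sequenced and normalised to depth and to weakly complementary targets, and three trials were pooled with k3 capped at 0.0001 min^-1. A burst-and-steady-state fit gave the pre-steady-state cleavage rate.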
row,Sequence,pre-steady-state target cleavage rate
1,UCCUGGAUGUCGUUGCAUAGUACUUAGUUA,0.00365 ± 0.0035
2,UCCUGGAUCAGCUUAGCAUAGUAUUUAGUUA,0.0874 ± 0.019
3,UCCUCCUACAGGCUUGCAUAGUAUUUAGUUA,0.0234 ± 0.0078
4,UCCUCCUACAGCCUUGCAUAGUAUUUAGUUA,0.0222 ± 0.0079
5,UCCUGGAUGAGCUUGCAUAGUAUUUUGUUA,0.00491 ± 0.0017
6,UCCUCCUACAGCUUGCAUUGUAUAUAGUUA,0.00608 ± 0.0036
7,UCCUGGAUCAGCUUGCAUAGUAUUCAGUUA,0.00509 ± 0.0019
8,UCCUCCUACAGCUUGCAUUGUAUUUUGUUA,0.00442 ± 0.0027
9,UCCUGGUACAGCUUGGAUAGUAUAUAGUUA,0.00702 ± 0.0025
10,UCCUGCUACAGCUUGCAUUGUAUUUAGUAA,0.00316 ± 0.0014
11,UCCUGGAUGUGCUUGCAUAGUAGUUAGUUA,0.0116 ± 0.0041
12,UCCUCCUACAGCUUGCAUAGUAGUUAGUUA,0.00786 ± 0.0026
13,UCCUGGAUGAGCUUGCAUAUUAUUUAGUUA,0.00658 ± 0.0032
14,UCCUGGAUCAGCUUGCAUUGUAAUUAGUUA,0.00179 ± 0.0017
15,UCCUCCUAGAGCUUGCAUAGUAUAUAGUUA,0.00597 ± 0.0022
16,UCCUGGUACAGCUUGCAUAGUAUUUAGAUUA,0.00491 ± 0.0025
17,UCCUGGAUGAGCUUCAUAGUAUUUAGUUA,0.00394 ± 0.0033
18,UCCUGGAUGUCGAUUGCAUAGUAUUUAGUUA,0.00712 ± 0.0027
19,UCCUGCUCACAGCUUGCAUAGUAUUUAGUUA,0.072 ± 0.016
20,UCCUGGAUCAGCUUGCAUAGUAUUUAGUUU [g2:g22:cont:t1U],0.121 ± 0.025

row,Sequence,pre-steady-state target cleavage rate
1,UCCUGGAUGUGCUUGCAUGGUAUUUAGUUA,0.0043 ± 0.0042
2,UCCUGGAUGAGCUUGCAUAGUAUUUACGUUA,0.00466 ± 0.0026
3,UCCUGGAUCACGAUGCAUAGUAUUUAGUUA,0.0115 ± 0.004
4,UCCUGGUACAGGUUGCAUAGUAUUAAGUUA,0.00485 ± 0.0027
5,UCCUCCUUGAGCUUGCAUAGUAUUUAGUUA,0.0223 ± 0.0062
6,UCCUGGUACACCUAGCAUAGUAUUUAGUUA,0.00319 ± 0.0029
7,UCCUGGAUCACCUUGCAUAGUAAUUAGUUA,0.123 ± 0.049
8,UCCUGGAUCAGCUUGCAUAGUAUUUACAAA,0.00404 ± 0.002
9,UCCUGGUACAGCUUGCAUAGUAAUUUAGUUA,0.00647 ± 0.0026
10,UCCUGCUUACAGCUUGCAUAGUAUUUAGUUA,0.0638 ± 0.015
11,UCCUCCUACAGCUUGCAUAGUAUCUUAGUUA,0.0254 ± 0.011
12,UCCUGGAUCAGCUUGCAUAGUAUGUUAGUUA,0.031 ± 0.0087
13,UCCUCCUACAGCUUGCUUUGUAUUUAGUUA,0.0093 ± 0.0052
14,UCCUGCUUCAGCUUGCAUAGUAUUUAGUAA,0.00811 ± 0.0033
15,UCCUGCUACAGCUUGCUUAGUUUUUAGUUA,0.0055 ± 0.0019
16,UCCUGGAACAACUUGCAUAGUAUUUAGUUA,0.0809 ± 0.023
17,UCCUCCUACUGCUUGCAUAGUAUUAAGUUA,0.00682 ± 0.0034
18,UCCUGGUAAGCUUGCAUAGUAUUUAGUUA,0.0168 ± 0.0044
19,UCCUGCUACAGCUUCCAUUGUAUUUAGUUA,0.00266 ± 0.0018
20,UCCUGGAUCAGCAUGCAUAGUAUUAAGUUA,0.00392 ± 0.002

# From the supplement of paper PMC10338343
